Data: PubChem BioAssay (NCI)
Compounds without any hit were thinned out: in the full panel of roughly 79,000, 15% have a hit. A number with no mark means an inactive call. The source made the active and inactive calls. Rule as the data show it: active = growth inhibition above about 70%; inactive = the rest.

Experiment: NCI Yeast Anticancer Drug Screen. Data for the mlh1 rad18 strain (AID 175)
Details: S. cerevisiae mlh1 rad18 strain growth inhibition; at 5.0 µM (retest, dose inferred, filed as 0.5); active compounds read high
In short: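 Growth inhibition of the yeast strain was measured after compound exposure and expressed relative to vehicle-treated controls. The strain carries defined defects in DNA damage repair.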

Row | Compound | growth inhibition
1 | CCN(CC)CC[n+]1ccc2c(C)c3[nH]c4ccc(O)cc4c3c(C)c2c1 | 7%
2 | O=[n+]1c2ccc(Cl)cc2n([O-])c2ccc(Cl)cc21 | 11%
3 | CCOP(=O)(OCC)C(Cc1ccccc1)N=C(c1ccccc1)c1ccccc1 (stereo not drawn) | -18%
4 | CC[C@@]1(O)C(=O)OCc2c1cc1n(c2=O)Cc2cc3c(N)cccc3nc2-1 | -6%
5 | COC1C=COC2(C)Oc3c(C)c(O)c4c(c3C2=O)/C(=N/C2CCC(O)OC2C)C=C(NC(=O)/C(C)=C\C(=O)C2CC2C(O)C(C)C(O)C(C)C(OC(C)=O)C1C)C4=O (stereo not drawn) | -7%
6 | COc1cc2c(c(OC)c1OC)-c1c(cc3c(c1OC)OCO3)CC(C)C(C)(O)C2OC(=O)c1ccccc1 (stereo not drawn) | 3%
7 | O=c1ssc2ncccc12 | 56%
8 | O=C1C2C(C(=O)N1c1ccc(OCc3ccccc3)cc1)C1c3ccccc3C2C2CCCCN21 (stereo not drawn) | -6%
9 | COc1ccc(-c2cn(-c3ccc(I)cc3)c3ncnc(N)c23)cc1 | 4%
10 | CCOC(=O)C(NC(=O)c1ccccc1)(N1CCN(c2cc3c(cc2F)c(=O)c(C(=O)O)cn3C2CC2)CC1)C(F)(F)F (stereo not drawn) | -21%
11 | C/C(=N\O)C1CC2C=C(C#N)C1N(Cc1ccccc1)C2 (stereo not drawn) | 0%
12 | CC/C(=C(\c1ccccc1)c1ccc(OCCN(C)C)cc1)c1ccccc1 | 46%
13 | COc1ccccc1N=NC(C(=O)c1ccccc1)C(=O)c1ccccc1 | -7%
14 | CC(O)C(O)C(O)C(/C=N\Nc1ccccc1)=N/Nc1ccccc1 (stereo not drawn) | 7%
15 | COc1ccc(/C=C2\SC(=S)N(/C=C/c3nc4ccccc4[nH]c3=O)C2=O)cc1OC | -11%
16 | N#CN=Nc1cc(Cl)c(N=NC#N)cc1Cl | -10%
17 | Cc1ccc(S(=O)(=O)Oc2cc(Cl)c(Cl)cc2Cl)cc1 | 18%
18 | c1ccc2c(c1)Oc1cccc3cccc-2c13 | 100% (active)
19 | O=C(c1ccc(Cl)cc1Cl)C(Cl)Cl | 34%
20 | CC(C)C1=CCC2C(=C1)CCC1C(C)(C(=O)O)CCCC21C (stereo not drawn) (tested in a mixture with another compound) | 40%

Row | Compound | growth inhibition
21 | COc1cc(/C=C2\CCc3ccccc3C2=O)cc(OC)c1OC | -15%
22 | CC(=O)[O][Bi]([c]1ccccc1)[c]1ccccc1 | 42%
23 | S=C(N/N=C/c1ccccn1)Nc1ccc(Cl)cc1 | 44%
24 | COc1cc(CC2CC(c3ccc4c(c3)OCO4)OC2=O)cc(OC)c1OC (stereo not drawn) | -2%
25 | CNC1C(OC2C(OC3C(O)C(O)C(N=C(N)N)C(O)C3N=C(N)N)OC(C)C2(O)CO)OC(CO)C(O)C1O (stereo not drawn) | 12%
26 | NNC(=O)CCc1ccc2ccc3ccccc3c2c1 | -10%
27 | Oc1ccc2ccccc2c1C(c1ccc(Cl)cc1)c1c(O)ccc2ccccc12 | 99% (active)
28 | CCCCN(CCCC)CCSc1ccc(Cl)cc1 | 3%
29 | CCC(C)COC(=O)c1ccc(N=Cc2ccc(C=Nc3ccc(C(=O)OCC(C)CC)cc3)cc2)cc1 (stereo not drawn) | 50%
30 | CC1(C)C(=O)OC(n2cc(F)c(=O)[nH]c2=O)C1=O (stereo not drawn) | 13%
31 | O=[N+]([O-])CC(SCc1ccccc1)c1ccc2c(c1)OCO2 (stereo not drawn) | 73% (active)
32 | COc1cc2c(cc1[N+](=O)[O-])C(=O)C(Br)(Br)CCC2 | 18%
33 | OCC1OC(OCC(O)C(O)C(O)C(/C=N/Nc2ccccc2)=N/Nc2ccccc2)C(O)C(O)C1O (stereo not drawn) | 18%
34 | COc1ccc(N=C2C(=O)Nc3ccc(Br)cc32)cc1 | 47%
35 | Cn1c(=O)c2ccccc2c2ccccc21 | -114%
36 | CC[n+]1ccc2c(C)c3[nH]c4ccc(O)cc4c3c(C)c2c1 | 5%
37 | CC(=O)ON1C(=O)c2cccc3cccc(c23)C1=O | 44%
38 | COc1ccc2ccc3ccccc3c2c1C=O | 14%
39 | OC1CCCc2c1cc1ccc3cccc4ccc2c1c34 (stereo not drawn) | 52%

Same assay, conditions: S. cerevisiae mlh1 rad18 strain growth inhibition; at 50.0 µM (retest, dose inferred, filed as 5.0); active compounds read high

Row | Compound | growth inhibition
40 | CCN(CC)CC[n+]1ccc2c(C)c3[nH]c4ccc(O)cc4c3c(C)c2c1 | 19%
41 | O=[n+]1c2ccc(Cl)cc2n([O-])c2ccc(Cl)cc21 | 84% (active)
42 | CCOP(=O)(OCC)C(Cc1ccccc1)N=C(c1ccccc1)c1ccccc1 (stereo not drawn) | 22%
43 | CC[C@@]1(O)C(=O)OCc2c1cc1n(c2=O)Cc2cc3c(N)cccc3nc2-1 | 1%
44 | COC1C=COC2(C)Oc3c(C)c(O)c4c(c3C2=O)/C(=N/C2CCC(O)OC2C)C=C(NC(=O)/C(C)=C\C(=O)C2CC2C(O)C(C)C(O)C(C)C(OC(C)=O)C1C)C4=O (stereo not drawn) | 48%
45 | COc1cc2c(c(OC)c1OC)-c1c(cc3c(c1OC)OCO3)CC(C)C(C)(O)C2OC(=O)c1ccccc1 (stereo not drawn) | 47%
46 | O=c1ssc2ncccc12 | 98% (active)
47 | O=C1C2C(C(=O)N1c1ccc(OCc3ccccc3)cc1)C1c3ccccc3C2C2CCCCN21 (stereo not drawn) | 69%
48 | COc1ccc(-c2cn(-c3ccc(I)cc3)c3ncnc(N)c23)cc1 | -17%
49 | CCOC(=O)C(NC(=O)c1ccccc1)(N1CCN(c2cc3c(cc2F)c(=O)c(C(=O)O)cn3C2CC2)CC1)C(F)(F)F (stereo not drawn) | 12%
50 | C/C(=N\O)C1CC2C=C(C#N)C1N(Cc1ccccc1)C2 (stereo not drawn) | 62%
51 | CC/C(=C(\c1ccccc1)c1ccc(OCCN(C)C)cc1)c1ccccc1 | 99% (active)
52 | COc1ccccc1N=NC(C(=O)c1ccccc1)C(=O)c1ccccc1 | 97% (active)
53 | CC(O)C(O)C(O)C(/C=N\Nc1ccccc1)=N/Nc1ccccc1 (stereo not drawn) | 65%
54 | COc1ccc(/C=C2\SC(=S)N(/C=C/c3nc4ccccc4[nH]c3=O)C2=O)cc1OC | 33%
55 | N#CN=Nc1cc(Cl)c(N=NC#N)cc1Cl | 98% (active)
56 | Cc1ccc(S(=O)(=O)Oc2cc(Cl)c(Cl)cc2Cl)cc1 | 53%
57 | c1ccc2c(c1)Oc1cccc3cccc-2c13 | 99% (active)
58 | O=C(c1ccc(Cl)cc1Cl)C(Cl)Cl | 75% (active)
59 | CC(C)C1=CCC2C(=C1)CCC1C(C)(C(=O)O)CCCC21C (stereo not drawn) (tested in a mixture with another compound) | 98% (active)

Row | Compound | growth inhibition
60 | COc1cc(/C=C2\CCc3ccccc3C2=O)cc(OC)c1OC | 0%
61 | CC(=O)[O][Bi]([c]1ccccc1)[c]1ccccc1 | 93% (active)
62 | S=C(N/N=C/c1ccccn1)Nc1ccc(Cl)cc1 | 95% (active)
63 | COc1cc(CC2CC(c3ccc4c(c3)OCO4)OC2=O)cc(OC)c1OC (stereo not drawn) | 8%
64 | CNC1C(OC2C(OC3C(O)C(O)C(N=C(N)N)C(O)C3N=C(N)N)OC(C)C2(O)CO)OC(CO)C(O)C1O (stereo not drawn) | 7%
65 | NNC(=O)CCc1ccc2ccc3ccccc3c2c1 | 22%
66 | Oc1ccc2ccccc2c1C(c1ccc(Cl)cc1)c1c(O)ccc2ccccc12 | 99% (active)
67 | CCCCN(CCCC)CCSc1ccc(Cl)cc1 | 80% (active)
68 | CCC(C)COC(=O)c1ccc(N=Cc2ccc(C=Nc3ccc(C(=O)OCC(C)CC)cc3)cc2)cc1 (stereo not drawn) | 50%
69 | CC1(C)C(=O)OC(n2cc(F)c(=O)[nH]c2=O)C1=O (stereo not drawn) | 48%
70 | O=[N+]([O-])CC(SCc1ccccc1)c1ccc2c(c1)OCO2 (stereo not drawn) | 97% (active)
71 | COc1cc2c(cc1[N+](=O)[O-])C(=O)C(Br)(Br)CCC2 | 99% (active)
72 | OCC1OC(OCC(O)C(O)C(O)C(/C=N/Nc2ccccc2)=N/Nc2ccccc2)C(O)C(O)C1O (stereo not drawn) | 31%
73 | COc1ccc(N=C2C(=O)Nc3ccc(Br)cc32)cc1 | 55%
74 | Cn1c(=O)c2ccccc2c2ccccc21 | 36%
75 | CC[n+]1ccc2c(C)c3[nH]c4ccc(O)cc4c3c(C)c2c1 | 30%
76 | CC(=O)ON1C(=O)c2cccc3cccc(c23)C1=O | 97% (active)
77 | COc1ccc2ccc3ccccc3c2c1C=O | 89% (active)
78 | OC1CCCc2c1cc1ccc3cccc4ccc2c1c34 (stereo not drawn) | 93% (active)
